Test results as given in ChEMBL document CHEMBL3988442, “University of Dundee, Small-Polar-MMV Screening Library” (2021).
Among all 48,000 compounds or so, about 13,000 (27%) showed an effect of 50% or more. The list shows a part of the results.

test system: Wolbachia pipientis; test: Anti-Wolbachia Cell-Based Screen; type: functional; set-up: scale not given: in the data most compounds retested in dose-response had high values; conditions: 5 µM

Compound | Percent Effect [%]
COc1ccccc1CN(C)c1nc2c(cnn2C)c(=O)[nH]1 | -4.184
Cc1ccc(-c2n[nH]cc2CNCC2CCN(CC(F)(F)F)C2)o1.Cl (centres undefined) | -7.389
C[C@@H](CO)NC(=O)c1ccc2nc(NS(C)(=O)=O)sc2c1 | 93.82
Fc1ccc(NCc2ncc[nH]2)cc1Br | -22.04
OCC1(O)CCN(Cc2ccc(C3CCCCO3)o2)CC1 (centres undefined) | 2.159
CCCc1n[nH]c(C2CN(C(=O)c3cccnc3N(C)C)CCO2)n1 (centres undefined) | 106.9
Cc1nn(C)cc1-c1cc(C(=O)NCC(C)(C)c2ccccc2F)n[nH]1 | 89.7
c1cnn(CC2CN(c3ncnc4ccsc34)CCO2)c1 (centres undefined) | -13.22
CCC(=O)N1CCN(C(=O)NCc2c(C)cc(C)cc2C)CC1 | 2.244
CCc1nnc2n1CCN(CC(=O)Nc1cc(C(C)(C)C)nn1C)C2 | -9.721
C[C@@H]1CN(CCC(=O)N(C)Cc2ccccc2)C[C@@]1(O)C1CCC1 | -9.793
CNS(=O)(=O)Cc1ccc(CNC(=O)Nc2cn[nH]c2)cc1 | -4.432
CCOC(=O)CN1CCC(C(=O)c2cc(F)ccc2F)CC1 | -15.3
Cc1ccccc1CSc1nc(N)cc(N2C[C@H](O)[C@@H](N(C)C)C2)n1 | -0.3306
COc1ccnc(NC(=O)c2ccsc2)c1 | -4.666
FC1(F)CCN(Cc2ccccn2)CC12CCN(c1cnccn1)C2.O=C(O)C(F)(F)F.O=C(O)C(F)(F)F.O=C(O)C(F)(F)F (centres undefined) | 108
Cc1ccc(-c2nnc(CN3CCOCC(CO)C3)o2)n1C (centres undefined) | -20.97
Cc1ccc(CN(C(=O)C(C)S(C)(=O)=O)C2CC2)cc1C (centres undefined) | -15.47
OCCn1cc(CN2CCN(CCOCC(F)(F)F)CC2)cn1 | 2.281
CNc1cc(C)nc(N2C[C@H](NC(=O)C3CCOCC3)[C@@H](C3CC3)C2)n1 | -20.28
Cc1nc(N(C)C)nc2c1COCC21CCN(C(=O)NC(C)C)C1 (centres undefined) | 14.65
COCC1c2nnn(CC3CC3)c2CCN1C(=O)c1sccc1C (centres undefined) | 4.054

Compound | Percent Effect [%]
O=C(NCC1(CO)CC1)c1ccccc1C(F)(F)F | 10.7
Cc1ccc(NC(=O)CN2CCOCC2)c(F)c1 | 133.3
O=C(NC1CCS(=O)(=O)C1)c1ccc(-c2ccc(F)cc2)s1 (centres undefined) | 1.727
CCC(C#N)NC(=O)c1sccc1OC (centres undefined) | 86.18
COc1cc(CN2CCCCCC2c2cccs2)cc(OC)c1O (centres undefined) | 139
CCOCCS(=O)(=O)Cc1ccn(-c2cccc(F)c2)n1 | -15
Cn1cnc2c1C(C(=O)N1CCOCC1)N(C(=O)c1ccccc1)CC2 (centres undefined) | 1.78
CCOc1ccc(CN2C(=O)CC3(CCCC3)C2=O)nc1 | -27.44
CN(C)C(=O)CS(=O)(=O)Cc1ccn(-c2cccc(F)c2)n1 | 3.991
OCc1csc(N2CCCC(COc3cccc(F)c3)C2)n1 (centres undefined) | 96.77
CCc1cc(NC(CCO)c2ccc(OC)cc2)n2nccc2n1 (centres undefined) | 6.902
CCNC(=O)NC(=O)CN1CCOC(c2ccccc2Cl)C1 (centres undefined) | 0.5373
CCn1ccnc1S(=O)(=O)Cc1c(C)cc(C)c(C(C)=O)c1C | -13.95
O=C(CCc1ccsc1)N1CCC(Nc2cccnn2)CC1 | 87.13
Cc1cnn(CC2CC2)c1NC(=O)c1cccnc1O | -0.1453
CCS(=O)(=O)N1CCc2ccc(NC(=O)Nc3cccc(F)c3)cc21 | 144.6
CC(C)NC(=O)CCNC(=O)c1cc(F)ccc1NS(C)(=O)=O | -9.152
Cc1ccc([C@]2(O)CC[C@H]3CN(Cc4cccc(F)c4F)C[C@H]32)nc1.O=C(O)CC(O)(CC(=O)O)C(=O)O | 118
N#Cc1ccccc1OCCN1CCC(N2CCNC2=O)CC1 | -2.122
Cc1nc(O)c2nnn(C[C@H]3CCCN3C(=O)c3ccc(F)cc3)c2n1 | 99.59
Cc1nonc1NC(=O)c1ccc(F)c(COCC2CC2)c1 | -55.79
COCCCC1(CO)CCCN(Cc2nccs2)C1 (centres undefined) | 3.777

Compound | Percent Effect [%]
CN(C(=O)c1cccc2[nH]ncc12)C1CCN(c2ccccn2)CC1 | -1.361
CC(=O)N1CCCN(c2nccc(-c3cn(C)nc3C)n2)CC1 | -3.527
O=C(c1ccnnc1)N1CCCn2nnc(COCC3CC3)c2C1 | -17.91
O=C(NC1CC1)c1cn(C2CCN(c3cc(C4CC4)ncn3)CC2)nn1 | -15.81
CC(=O)N1CCCC(Cc2cncc(Br)c2)CC1 (centres undefined) | -3.498
Cc1nccn1C1CCCN(C(=O)c2ccc3c(c2)COC3)C1 (centres undefined) | 0.6755
CC(C1CC1)N(C)C(=O)c1cnc(-c2ccc3c(c2)OCO3)s1 (centres undefined) | -9.871
O=C(c1ccnnc1)N1CC[C@H](OCC2CC2)[C@@H]1Cc1ccncc1 | 0.4029
COc1ccc(CC(=O)N2CC[C@@H]3NC(=O)CC[C@@H]32)cc1 | -10.22
CCc1n[nH]c(C2CN(C(=O)CCn3ccccc3=O)CCO2)n1 (centres undefined) | 105.3
Cl.Cl.O[C@@H]1C[C@@](CNCc2cccc(Cl)c2)(COc2cccnc2)C[C@@H]1O | -8.733
CCOc1cccc(C(C)NCc2ccc(OC)c(OC)c2OC)c1 (centres undefined) | 2.292
O=C(O)C(F)(F)F.c1cnc(NCc2nnn3c2CN(CC2CC2)CCC3)nc1 | 97.82
Cc1ncsc1CCN(C)C(=O)c1ncccc1O | -5.816
CCOCCCC(=O)NS(=O)(=O)c1ccc(C)s1 | -11.1
CC1CCN(CCNC(=O)Nc2ccc(F)cc2Cl)CC1 | 1.976
CC(=O)N1CCC(C(=O)NCc2cc[nH]n2)(c2ccccc2)CC1 | 107.6
Cc1ccc(NC2CCN(C(=O)Cc3ccc(C#N)cc3)CC2)nn1 | -2.358
O=C(O)C1c2nc[nH]c2CCN1Cc1ccccc1-c1ccccc1 (centres undefined) | -6.694
CN1CCN(S(=O)(=O)N2CCCCC2CCc2ccc(O)cc2)CC1 (centres undefined) | -0.6049
CCN(Cc1ccncc1)C(=O)CCn1c(C)cc2ccccc21 | -6.043
Cc1cc(C2CCCN2C(=O)c2cc3c(s2)CCC3)on1 (centres undefined) | 4.731

Compound | Percent Effect [%]
COc1ccc(-n2ccc(C(=O)NCCN3CCCC(C)C3)n2)cc1 (centres undefined) | 109.8
CC(=O)Nc1cccc(C(=O)Nc2cnc3n2CCCC3)c1 | -12.98
Cc1n[nH]c(C)c1NC(=O)CN1CCCC1c1noc(C(C)C)n1 (centres undefined) | 106.9
COc1ccc2cc(C3CN(C(=O)N(C)C)CCO3)ccc2c1 (centres undefined) | 8.393
CCS(=O)(=O)N1CC(=O)N(CCCc2ccccc2)CC(O)C1 (centres undefined) | 108.2
CCc1cc(=O)[nH]c(NC2CCN(S(=O)(=O)c3ccccc3)CC2)n1 | 74.59
CN(C)C(=O)CN1CCC2(C1)CN(CC1CCOCC1)C2 | -9.984
Cc1ccc(CSc2nc(N)cc(NCCS(=O)(=O)N(C)C)n2)cc1 | 94.01
Cc1cc(C)n(CC2CN(CC(=O)NC3(C#N)CCCC3)CCO2)n1 (centres undefined) | 97.92
CS(=O)(=O)c1ccc(CNCC2CCN(CCO)CC2)cc1 | -3.753
Cc1cccc(NC(=O)N2CCn3cnc(COCC4CC4)c3C2)c1 | 96.57
COc1ccc(Br)cc1CN(C)C(C)c1nc(C(C)C)no1 (centres undefined) | 18.35
O=C(Cc1cc2c(cc1Cl)OCCO2)N1CC[C@H](CO)[C@H](O)C1 | 7.536
Cc1cccc(CN2CCS(=O)(=O)[C@@H]3CCN(S(C)(=O)=O)CC[C@@H]32)n1.O=C(O)C(F)(F)F | -6.526
CCCS(=O)(=O)N1Cc2nccn2CC(Cn2cncn2)C1 (centres undefined) | 104.9
CC(Cn1cccn1)NS(=O)(=O)Cc1ccccc1 (centres undefined) | -19.72
CC(C)[C@@H]1CN(c2ncc(F)cn2)C[C@H]1NC(=O)N(C)C | 70.99
O=C(C1CCCC1)N1C[C@@H]2CCN(c3cccnc3)C[C@@H]2C1.O=C(O)C(F)(F)F | -15.19
Cc1cc(C[C@@H]2COC[C@@H]2NC(=O)CN2CCc3ccccc3C2)on1 | -17.37
CC(=O)Nc1ccc(F)c(S(=O)(=O)NC(C)(C)C)c1 | -3.757
CNC(=O)[C@H]1C[C@@H]2CN(C(=O)c3ccsc3)C[C@@H]2N1S(C)(=O)=O | 104.8
COc1ccccc1CC1CCN(C(=O)CCN2CCOC2=O)CC1 | -13.03

Compound | Percent Effect [%]
COc1ccc(CNCc2cc(Br)c3c(c2)OCO3)cc1 | -3.854
CCn1cnc(NC(=O)N2CCCC(c3ccccc3)CC2)n1 (centres undefined) | 1.274
CN(Cc1ccccc1Cl)C(C(=O)O)c1ccc(F)c(CO)c1 (centres undefined) | -0.8463
CCC(=O)N1CCC2(CCC(N3CCCC3)c3ccccc32)CC1.O=C(O)C(F)(F)F (centres undefined) | 3.41
Cc1nonc1CN1CC[C@@](O)(C2CCC2)[C@H](C)C1 | 2.704
CCC(CC)CS(=O)(=O)NC(=O)C1CCC1 | -17.91
Cc1cccc(N2CCC(NCc3cnc(C4CCC4)s3)CC2)n1 | 7.912
COc1ccc(S(=O)(=O)NC(=O)COC2CCCCC2)cc1 | 100.4
CCNC(=O)NCC(CC)(OC)c1ccccc1 (centres undefined) | 2.354
O=C(Cc1ccc(F)cc1)N1CCCC(c2n[nH]c3nccnc23)C1 (centres undefined) | 91.78
NC(=O)CN1CCC(NC(=O)N2CCCC2c2ccncc2)CC1 (centres undefined) | -10.76
Cc1ncsc1CN1CC[C@H]2OCC[C@@]2(C(=O)NCC2CC2)C1 | 4.364
Cc1ccc(NC2CCN(C(=O)Cc3cccc(F)c3)CC2)nn1 | 5.367
Cc1nc(CN2CC3(CCN(c4ncc(F)cn4)C3)CC2=O)cs1.O=C(O)C(F)(F)F (centres undefined) | 22.92
CN1CCC(N(C)C(=O)c2cnc3c(cnn3C3CCCC3)c2)CC1 | 105.6
COCCC(=O)N1CCn2cc(CN3CCN(C)CC3)nc2C1.O=C(O)C(F)(F)F.O=C(O)C(F)(F)F | -0.4638
Cc1nc(CN2CCCC(NCc3ccc(Cl)s3)C2)no1 (centres undefined) | 105.2
Cc1nc(CC(=O)N2CCOC(c3nc(C(C)(C)C)n[nH]3)C2)cs1 (centres undefined) | -6.24
Cc1nn(C)cc1CN1CCN(CC2(c3ccccc3)CC2)CC1 | 110.9
CN1CCN(Cc2cnc3n2CCN(Cc2cccnc2)CC3)CC1.O=C(O)C(F)(F)F.O=C(O)C(F)(F)F.O=C(O)C(F)(F)F | 102.7
CC(C)c1noc(CN2CCC(C3CCCCCN3S(C)(=O)=O)CC2)n1.Cl (centres undefined) | 5.236
